“And” between values parts separate entries of the source, which are not always exact repeats. Equal entries are not always repeated. More than one record can exist for a structure, and the calls need not agree. The source made the active and inactive calls. The calls were made as follows: active = hit-call score of the fitted dose curve at least 0.9, where 1 is the maximum; inactive = score below 0.9.

Chain of Nuclear factor erythroid 2-related factor 2 (Homo sapiens) (Q16236 whole entry, looked up): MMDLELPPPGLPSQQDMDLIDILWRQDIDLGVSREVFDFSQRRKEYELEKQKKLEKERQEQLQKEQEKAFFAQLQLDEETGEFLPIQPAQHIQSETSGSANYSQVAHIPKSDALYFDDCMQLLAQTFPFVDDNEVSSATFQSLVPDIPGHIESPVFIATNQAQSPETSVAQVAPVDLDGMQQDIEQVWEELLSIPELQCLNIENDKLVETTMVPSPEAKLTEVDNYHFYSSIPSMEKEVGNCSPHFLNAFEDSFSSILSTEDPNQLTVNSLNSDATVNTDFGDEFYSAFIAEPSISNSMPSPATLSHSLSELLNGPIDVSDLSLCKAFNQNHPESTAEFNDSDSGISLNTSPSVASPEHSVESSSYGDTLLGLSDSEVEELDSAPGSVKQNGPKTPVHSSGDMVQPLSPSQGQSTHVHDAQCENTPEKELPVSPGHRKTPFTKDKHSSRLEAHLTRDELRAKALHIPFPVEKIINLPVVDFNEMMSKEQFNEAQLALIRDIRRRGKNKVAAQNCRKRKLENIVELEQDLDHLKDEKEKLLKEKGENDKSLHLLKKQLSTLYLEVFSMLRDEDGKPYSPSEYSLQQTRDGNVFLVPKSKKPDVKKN
Chain of Signal transducer and activator of transcription 3 (Homo sapiens) (P40763 whole entry, looked up): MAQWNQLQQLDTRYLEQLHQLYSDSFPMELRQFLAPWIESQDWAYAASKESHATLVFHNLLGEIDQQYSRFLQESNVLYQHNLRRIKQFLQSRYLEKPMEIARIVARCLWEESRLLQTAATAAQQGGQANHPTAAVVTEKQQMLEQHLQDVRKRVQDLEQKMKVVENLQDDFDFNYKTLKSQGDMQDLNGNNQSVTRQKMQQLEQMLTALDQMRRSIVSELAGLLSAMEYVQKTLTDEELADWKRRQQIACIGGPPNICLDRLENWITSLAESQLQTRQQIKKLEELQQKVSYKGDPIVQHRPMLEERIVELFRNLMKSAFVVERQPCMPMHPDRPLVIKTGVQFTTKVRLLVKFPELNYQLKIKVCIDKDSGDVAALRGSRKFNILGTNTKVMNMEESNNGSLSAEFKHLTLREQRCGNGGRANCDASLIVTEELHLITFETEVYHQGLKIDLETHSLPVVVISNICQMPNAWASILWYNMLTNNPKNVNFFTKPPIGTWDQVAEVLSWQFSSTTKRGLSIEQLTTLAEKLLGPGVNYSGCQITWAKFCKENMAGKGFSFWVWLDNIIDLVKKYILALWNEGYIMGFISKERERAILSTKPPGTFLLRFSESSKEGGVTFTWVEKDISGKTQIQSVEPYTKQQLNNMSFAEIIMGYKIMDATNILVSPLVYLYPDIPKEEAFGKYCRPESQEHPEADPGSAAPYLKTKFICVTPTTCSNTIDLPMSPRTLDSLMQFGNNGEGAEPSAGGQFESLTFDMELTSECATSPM

Read-out in the first assay: NAD(P)H dehydrogenase [quinone] 1 (NQO1), NQO1 (gene 1728)
The experiment in a line: LTEA_HepaRG_NQO1: Life Technologies and Expression Analysis (LTEA) Assay for NAD(P)H dehydrogenase [quinone] 1 (NQO1) using HepaRG (AID 2283526). The note with it: mRNA level, 48 h; actives raise or lower the signal. The procedure, abridged: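 Transcript induction or suppression is quantified by qRT-PCR in human HepaRG liver cells dosed for 48 hours. Eight half-log concentrations topping at 100 uM are used, with 0.5% DMSO as vehicle and baseline.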
A word on the AC50: it is the concentration at which the activity in the assay is half-maximal. Consider `CC/C(=C(\c1ccccc1)c1ccc(OCCN(C)C)cc1)c1ccccc1`, for which the half-maximal activity concentration (AC50) is 79.9 µM (active) and the compound was called inactive.
`O=C(c1ccc(OCCN2CCCCC2)cc1)c1c(-c2ccc(O)cc2)sc2cc(O)ccc12`: the outcome was inactive.
On the same count and under the same terms, for `CCCCOCCOCCO` the value was “inactive”.
Still for that read-out and setting: the entry for `C#C[C@]1(O)CC[C@H]2[C@@H]3CCc4cc(O)ccc4[C@H]3CC[C@@]21C` is “inactive”; for `C[C@]12CC[C@@H]3c4ccc(O)cc4CC[C@H]3[C@@H]1CC[C@@H]2O` it is “inactive”; for `COC(=O)c1ccc(C(=O)OC)cc1` it is “inactive”.
Same read-out and setting: for `C=C(C)C(N)=O` the value was “inactive”.

Read-out in another assay: Nuclear factor erythroid 2-related factor 2 (Homo sapiens) (UniProt Q16236)
The experiment in a line: LTEA_HepaRG_NFE2L2: Life Technologies and Expression Analysis (LTEA) Assay for Nuclear factor erythroid 2-related factor 2 (NFE2L2) Transcription Factor using HepaRG (AID 2283527).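 As to outcome: TaqMan qRT-PCR transcript level normalised to ACTB GAPDH and POLR2A housekeeping genes.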 The note with it: mRNA level, 48 h; actives raise or lower the signal. The procedure, abridged: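 Human liver HepaRG line treated in duplicate for 48 h with an eight-point series topping at 100 uM. Gene expression of NFE2L2 by qRT-PCR, bidirectionally fitted against the vehicle control.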
On to `CC/C(=C(\c1ccccc1)c1ccc(OCCN(C)C)cc1)c1ccccc1`, for which the concentration at half-maximal activity (AC50) was 77.1 µM (active) and the compound was called inactive.
On to `O=C(c1ccc(OCCN2CCCCC2)cc1)c1c(-c2ccc(O)cc2)sc2cc(O)ccc12`, for which the compound was called inactive.
Turning to `CCCCOCCOCCO`, the outcome was inactive.
The same measure, in the same setting: for `C#C[C@]1(O)CC[C@H]2[C@@H]3CCc4cc(O)ccc4[C@H]3CC[C@@]21C` the value was “inactive”.
Same read-out and setting: the entry for `C[C@]12CC[C@@H]3c4ccc(O)cc4CC[C@H]3[C@@H]1CC[C@@H]2O` is “inactive”.
On the same count and under the same terms, for `COC(=O)c1ccc(C(=O)OC)cc1` the value was “inactive”; for `C=C(C)C(N)=O`, “inactive”.

Read-out in the next assay: succinate dehydrogenase complex iron sulfur subunit B (SDHB), SDHB (gene 6390)
The experiment in a line: LTEA_HepaRG_SDHB: Life Technologies and Expression Analysis (LTEA) Assay for succinate dehydrogenase complex iron sulfur subunit B (SDHB) using HepaRG (AID 2283528). The note with it: mRNA level, 48 h; actives raise or lower the signal. The procedure, abridged:
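Readout is SDHB transcript level by qRT-PCR, normalised to three housekeeping genes and fitted bidirectionally against 0.5% DMSO vehicle. Human HepaRG cells were treated for 48 h at up to 100 uM.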
As for `CC/C(=C(\c1ccccc1)c1ccc(OCCN(C)C)cc1)c1ccccc1`, the half-maximal activity concentration (AC50) was 81.1 µM (active) and the result was inactive.
As for `O=C(c1ccc(OCCN2CCCCC2)cc1)c1c(-c2ccc(O)cc2)sc2cc(O)ccc12`, the AC50 is 9.92 µM (active).
As to `CCCCOCCOCCO`, the result was inactive.
The same measure, in the same setting: the entry for `C#C[C@]1(O)CC[C@H]2[C@@H]3CCc4cc(O)ccc4[C@H]3CC[C@@]21C` is “inactive”.
The same measure, in the same setting: the entry for `C[C@]12CC[C@@H]3c4ccc(O)cc4CC[C@H]3[C@@H]1CC[C@@H]2O` is “inactive”; for `COC(=O)c1ccc(C(=O)OC)cc1` it is “inactive”; for `C=C(C)C(N)=O` it is “inactive”.

Read-out in a further assay: Signal transducer and activator of transcription 3 (Homo sapiens) (UniProt P40763)
The experiment in a line: LTEA_HepaRG_STAT3: Life Technologies and Expression Analysis (LTEA) Assay for Signal transducer and activator of transcription (STAT3) using HepaRG (AID 2283529). The following applies: mRNA level, 48 h; actives raise or lower the signal. The procedure, abridged: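 In this transcriptional endpoint, HepaRG cultures receive test chemicals at up to 100 uM for 48 h, tested in duplicate. STAT3 mRNA is normalized to ACTB, GAPDH and POLR2A.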
With `CC/C(=C(\c1ccccc1)c1ccc(OCCN(C)C)cc1)c1ccccc1`, the AC50 was 60.3 µM (active) and 95.8 µM (active).
Still for that read-out and setting: for `O=C(c1ccc(OCCN2CCCCC2)cc1)c1c(-c2ccc(O)cc2)sc2cc(O)ccc12` the value was 50 µM (active).
On to `CCCCOCCOCCO`, for which the compound was called inactive.
Still for that read-out and setting: the entry for `C#C[C@]1(O)CC[C@H]2[C@@H]3CCc4cc(O)ccc4[C@H]3CC[C@@]21C` is “inactive”.
On the same count and under the same terms, for `C[C@]12CC[C@@H]3c4ccc(O)cc4CC[C@H]3[C@@H]1CC[C@@H]2O` the value was “inactive”; for `COC(=O)c1ccc(C(=O)OC)cc1`, “inactive”; for `C=C(C)C(N)=O`, “inactive”.

For the origin of these results see PubChem BioAssay (EPA / NIEHS).
